Consider 36 compounds from PubChem BioAssay (NCATS).

Records with an inconclusive call do not appear. Calls of active or inactive are those of the source. Calls come from the whole dose curve; as a rule, active = well fitted curve in the direction sought with a large enough effect; inconclusive = small, poorly fitted or top-dose-only effect, or another doubt; inactive = no such curve, though single readings can be large; an effect the other way counts as inactive or inconclusive. Where a SMILES comes first, the peptide text is derived from it. [ ]: non-standard residue; d: D form. pGlu = O=C1CC[C@@H](C(=O)O)N1; Thz = O=C(O)[C@@H]1CSCN1

The nature of test [1]: qHTS assay for measurement of the activity of small molecule inhibitors on Zika virus induced Caspase-3 activity in human astrocytoma cells (AID 1224859). An outline of the steps: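 Compound added 1 h pre-infection; ZIKV 2 FFU/cell on SNB-19 cells, 6 h, 37 C/5% CO2. Caspase-Glo 3/7 luminescence; values as % inhibition of ZIKV-induced caspase activity.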
Background: qHTS replaces the single test concentration by a dilution series.

The nature of test [2]: P-glycoprotein substrates identified in KB-3-1 adenocarcinoma cell line, qHTS therapeutic library screen (AID 1346986). Note: nearly all actives have a fitted effect of over 60% in size.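 Note: potency is the fitted concentration of half-maximal effect; potency is for cytotoxicity meaning loss of cell viability.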 An outline of the steps:
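KB-3-1 parental cells and P-gp-overexpressing KB-8-5-11 (colchicine omitted during assay) plated at 500 cells/well, dosed in dose-response, incubated 72 h at 37 degree C. CellTiter-Glo luminescence read; KB-8-5-11 also tested with tariquidar.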

The nature of test [3]: qHTS assay to identify small molecule inhibitors of chordoma cells - UCH-1 (AID 1259355). Note: nearly all actives have a fitted effect of over 55% in size. Note: potency is the fitted concentration of half-maximal effect; series mostly up to about 46 µM. An outline of the steps: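 Luminescent ATP read-out (CellTiter-Glo, 30min at room temperature) measured viability of UCH-1 cells exposed for 48hr to test drugs at 15 concentrations, co-dosed with a five-agent combination of auranofin, camptothecin, doxorubicin, rubitecan and topotecan.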

Test [4] is described as follows: qHTS assay to identify small molecule inhibitors of chordoma cells - UCH-2 (AID 1259356). Note: potency is the fitted concentration of half-maximal effect.

For `Nc1ncnc2c1c(I)cn2[C@@H]1C[C@H](N)[C@@H](O)[C@H]1O`, the Potency result in test [1] is “inactive”. The Potency in test [2] was 14.6 µM (active).

For the compound `CC(=O)O[C@H]1C[C@@]2(C)[C@@H](C[C@@H](O)[C@H]3[C@@]4(C)CC[C@@H](O)[C@@H](C)[C@@H]4CC[C@@]32C)/C1=C(\CCC=C(C)C)C(=O)O`, the Potency entry in test [3], in test [4] and in test [2] was “inactive” in each case.

As to `CO[C@H]1C[C@@H]2CC[C@@H](C)[C@@](O)(O2)C(=O)C(=O)N2CCCC[C@H]2C(=O)O[C@H]([C@H](C)C[C@@H]2CC[C@@H](O)[C@H](OC)C2)CC(=O)[C@H](C)C=C(C)[C@@H](O)[C@@H](OC)C(=O)[C@H](C)C[C@H](C)/C=C/C=CC=C1C`, the Potency result in test [3] and in test [4] was “inactive” in each case.

As for `C=C(Nc1ccc(OCC)cc1)Nc1ccc(OCC)cc1`, the Potency result in test [3] and in test [4] was “inactive” in each case.

In the case of `O=C(O)Cc1ccc(-c2ccccc2)cc1`, the Potency entry in test [3] and in test [4] was “inactive” throughout.

Consider `CC1(C)[C@@H](O)CC[C@]2(C)[C@H]3C(=O)C=C4[C@@H]5C[C@@](C)(C(=O)O)CC[C@]5(C)CC[C@@]4(C)[C@]3(C)CC[C@@H]12`, for which the Potency entry in test [3], in test [4] and in test [2] was “inactive” in each case.

As to `COc1cc(CNC(=O)CCCC/C=C/C(C)C)ccc1O`, the Potency result in test [3], in test [4] and in test [2] was “inactive” throughout.

For the compound `O=C(O)CC1CC(c2ccccc2)=NO1` (stereo unspecified), the Potency result in test [1] and in test [2] was “inactive” each time.

As for `CCCCCC[C@@H](O)C/C=C\CCCCCCCC(=O)O`, the Potency entry in test [3] and in test [4] was “inactive” each time.

With `CN1[C@@H]2CC[C@H]1CC(OC(=O)C(CO)c1ccccc1)C2` (stereo partly specified), the Potency entry in test [3] and in test [4] was “inactive” each time.

Turning to `CCCCC[C@H](O)/C=C/[C@@H]1[C@@H](C/C=C\CCCC(=O)O)[C@@H](O)C[C@H]1O`, the Potency entry in test [3] and in test [4] was “inactive” throughout.

Take `CC(=O)[C@]1(O)Cc2c(O)c3c(c(O)c2[C@@H](O[C@H]2C[C@H](N)[C@H](O)[C@H](C)O2)C1)C(=O)c1c(O)cccc1C3=O`: the Potency in test [3] was 1.58 µM (active); in test [4] it was 20.6 µM (active).

Turning to `O=C(O)[C@H](CC(=O)N1C[C@H]2CCCC[C@H]2C1)Cc1ccccc1`, the Potency entry in test [3] and in test [4] was “inactive” in each case.

Regarding `COc1cc(/C=C/C(=O)CC(=O)/C=C/c2ccc(O)c(OC)c2)ccc1O`, the Potency entry in test [3] and in test [4] was “inactive” in each case.

For `COc1cc(/C=C/C(=O)N2CCN(CC(=O)N3CCCC3)CC2)cc(OC)c1OC`, the Potency entry in test [3], in test [4] and in test [2] was “inactive” throughout.

For `C=CCN1C(=O)C(CC(C)C)NC1=S` (stereo unspecified), the Potency entry in test [3] and in test [4] was “inactive” throughout.

Turning to `Nc1ccc(O)c(C(=O)O)c1`, the Potency entry in test [3] and in test [4] was “inactive” throughout.

`CN1[C@@H]2CC[C@H]1CC(OC(c1ccccc1)c1ccccc1)C2` (stereo partly specified): the Potency entry in test [4] and in test [2] was “inactive” throughout.

On to `CC[C@H]1OC(=O)[C@H](C)C(=O)[C@H](C)[C@@H](O[C@@H]2O[C@H](C)C[C@H](N(C)C)[C@H]2O)[C@](C)(OC)C[C@@H](C)C(=O)[C@H](C)[C@H]2N(CCCCn3cnc(-c4cccnc4)c3)C(=O)O[C@]12C`, for which the Potency entry in test [3] and in test [4] was “inactive” each time.

`CC1(C)S[C@@H]2[C@H](NC(=O)[C@H](N)c3ccc(O)cc3)C(=O)N2[C@H]1C(=O)O`: the Potency result in test [3] and in test [4] was “inactive” in each case.

Consider `CC1(C)S[C@@H]2[C@H](NC(=O)[C@H](NC(=O)N3CCN(S(C)(=O)=O)C3=O)c3ccccc3)C(=O)N2[C@H]1C(=O)O`, for which the Potency entry in test [3], in test [4] and in test [2] was “inactive” each time.

Turning to `CC[C@H]1OC(=O)[C@H](C)[C@@H](O[C@H]2C[C@@](C)(OC)[C@@H](O)[C@H](C)O2)[C@H](C)[C@@H](O[C@@H]2O[C@H](C)C[C@H](N(C)C)[C@H]2O)[C@](C)(O)C[C@@H](C)C(=O)[C@H](C)[C@@H](O)[C@]1(C)O`, the Potency result in test [3] and in test [4] was “inactive” each time.

With `Cc1onc(-c2c(F)cccc2Cl)c1C(=O)N[C@@H]1C(=O)N2[C@@H]1SC(C)(C)[C@@H]2C(=O)O`, the Potency entry in test [3], in test [4] and in test [2] was “inactive” throughout.

In the case of `O=C1CC[C@@H](C(=O)N2CSC[C@H]2C(=O)O)N1` ([pGlu]-[Thz]-OH), the Potency result in test [3], in test [4] and in test [2] was “inactive” throughout.

`CN1CCN(c2cc3c(nn2)Oc2ccccc2N3C)CC1`: the Potency result in test [3] and in test [4] was “inactive” each time.

For `CC(=O)c1ccc(OCC(=O)N2CCCCC2)cc1`, the Potency result in test [1] and in test [2] was “inactive” throughout.

Take `CC1(C)[C@@H](O[C@H]2O[C@H](C(=O)O)[C@@H](O)[C@H](O)[C@H]2O[C@@H]2O[C@H](C(=O)O)[C@@H](O)[C@H](O)[C@H]2O)CC[C@]2(C)[C@H]3C(=O)C=C4[C@@H]5C[C@@](C)(C(=O)O)CC[C@]5(C)CC[C@@]4(C)[C@]3(C)CC[C@@H]12`: the Potency entry in test [3], in test [4] and in test [2] was “inactive” throughout.

Regarding `CC1(C)C[C@@H]1C(=O)N/C(=C\CCCCSC[C@H](N)C(=O)O)C(=O)O`, the Potency entry in test [3] and in test [4] was “inactive” throughout.

Take `C[S+](CC[C@H](N)C(=O)O)C[C@H]1O[C@@H](n2cnc3c(N)ncnc32)[C@H](O)[C@@H]1O` (stereo partly specified): the Potency result in test [3] and in test [4] was “inactive” throughout.

As for `N#C/C(=C\c1ccc(O)c(O)c1)C(=O)NCCCc1ccccc1`, the Potency entry in test [1] and in test [2] was “inactive” each time.

Regarding `CC(C(=O)O)c1ccc2c(c1)[nH]c1ccc(Cl)cc12` (stereo unspecified), the Potency entry in test [3] and in test [4] was “inactive” in each case.

With `O=C(O)COc1ccc(C(=O)c2cccs2)c(Cl)c1Cl`, the Potency entry in test [3] and in test [4] was “inactive” throughout.

Regarding `N#C/C(=C\c1ccc(O)c(O)c1)C(=O)NCc1ccccc1`, the Potency entry in test [1] and in test [2] was “inactive” throughout.

Consider `C[C@H](O)[C@H](O)[C@H]1CNc2nc(N)[nH]c(=O)c2N1`, for which the Potency result in test [3], in test [4] and in test [2] was “inactive” in each case.

For `CC(=O)SCC(CC(=O)c1ccc(C)cc1)C(=O)O` (stereo unspecified), the Potency entry in test [1] and in test [2] was “inactive” in each case.

Consider `O=C(O)[C@H](O)[C@@H](O)[C@H](O)[C@H](O)CO`, for which the Potency entry in test [3] and in test [4] was “inactive” each time.
